Nrf2 block: Nrf2 pathway inhibition; Potency, µM (series often up to 46 µM), for inactives: at the top dose activity change, negative = inhibition, actives largely listed as inhibitors; actives 2.1% (n = 360,000); A549 ARE-Fluc reporter, luciferase luminescence, 18-24 h; note: % is set by controls: 0 for no effect and ±100 for the full control effect; nearly all actives have a fitted effect of over 60% in size
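Nrf2 activity is the BugLite luminescence, read 15 min after reagent at room temperature, following CellTiter-Fluor cytotoxicity readout (30 min, 37C). Compound titrations were applied for 18-24 h to 5000 A549 ARE_Fluc cells/well in 5% FBS OPTI-MEM.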
Rango complex inh: Rango-importin beta binding inhibition; Q14974; Rango CFP/YFP FRET sensor + importin beta, 45 min; Potency, µM (series often up to 92.2 µM), without a hit: top-dose inhibition of complex formation; actives 0.031% (n = 340,000); calls by dose curve;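 note: 0% = DMSO wells and 100% = buffer wells lacking importin beta; nearly all actives have a fitted effect of over 15% in size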
Target sequence (Q14974 whole entry, looked up): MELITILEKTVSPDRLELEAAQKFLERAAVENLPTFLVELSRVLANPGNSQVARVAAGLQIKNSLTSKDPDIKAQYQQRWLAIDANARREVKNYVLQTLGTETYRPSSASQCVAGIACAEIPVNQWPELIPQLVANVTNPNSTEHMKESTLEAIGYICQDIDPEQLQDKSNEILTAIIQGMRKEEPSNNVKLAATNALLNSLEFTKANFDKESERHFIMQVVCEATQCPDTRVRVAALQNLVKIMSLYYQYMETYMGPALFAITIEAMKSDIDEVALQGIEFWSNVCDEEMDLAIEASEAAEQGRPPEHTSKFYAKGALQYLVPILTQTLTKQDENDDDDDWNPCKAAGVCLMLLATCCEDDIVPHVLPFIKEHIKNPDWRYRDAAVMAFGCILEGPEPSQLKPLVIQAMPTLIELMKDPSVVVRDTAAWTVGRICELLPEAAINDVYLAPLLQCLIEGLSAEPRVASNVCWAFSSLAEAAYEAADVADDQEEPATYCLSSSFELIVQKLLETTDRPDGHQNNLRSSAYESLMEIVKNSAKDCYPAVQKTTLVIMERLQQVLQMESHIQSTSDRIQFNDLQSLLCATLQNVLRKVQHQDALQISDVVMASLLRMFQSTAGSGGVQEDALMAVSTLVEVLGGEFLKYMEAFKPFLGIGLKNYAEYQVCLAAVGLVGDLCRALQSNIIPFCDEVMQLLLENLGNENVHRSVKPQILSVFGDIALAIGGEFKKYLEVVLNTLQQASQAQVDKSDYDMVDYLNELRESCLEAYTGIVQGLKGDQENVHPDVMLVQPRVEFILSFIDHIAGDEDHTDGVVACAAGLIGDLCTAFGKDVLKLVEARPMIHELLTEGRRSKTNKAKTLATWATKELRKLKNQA
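Inhibition scored from the CFP 486 nm/YFP 530 nm FRET ratio 45 min after adding 0.125 microM importin beta to 50 nM Rango biosensor preincubated 5 min with compound (room temperature, PBS with DTT, Tween-20, BSA). No-importin wells as positive control.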
Nrf2 activator: activates Nrf2 signaling; actives 0.31% (n = 410,000); AREc32 ARE-luciferase reporter (MCF7-derived line), luminescence, 24 h; Potency, µM (top dose mostly 46.1 µM), for inactives: top-dose activation, most hits filed as activators; note: % of control where 0% means no effect; nearly all actives have a fitted effect of over 65% in size
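AREc32 cells carrying an ARE-driven firefly luciferase reporter were seeded at 1000 cells/well in OPTI-MEM with 5% FBS, then exposed to compound for 24 hr at 37 deg C. Luminescence was read with Steady-Glo after 30 min at RT.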
A549 viability: kills or reduces viability of A549 cells in Nrf2 counter-screen; A549 ARE-Fluc cells, CellTiter-Fluor viability, 18-24 h; Potency, µM (doses to about 46 µM), without a hit: top-dose activity change, negative = cytotoxicity, hits mostly inhibitors; actives 0.16% (n = 390,000); note: % is set by controls: 0 for no effect and ±100 for the full control effect
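Cytotoxicity counterscreen: CellTiter-Fluor fluorescence was measured in A549 ARE_Fluc cells after 18-24 h of compound exposure in a concentration series. The subsequent BugLite luminescent read reports ARE-luciferase activity.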
Rango release inh: inhibition of RanGTP-driven Rango-importin beta dissociation; Biochemical FRET Rango-importin beta, RanGTP-induced dissociation; Potency, µM (titrated, usually from 46.1 µM), for the others: at the highest dose activity change, negative = inhibition; actives 0.071% (n = 340,000); AID 540253; calls by dose curve; note: % of control where 0% means no effect; nearly all actives have a fitted effect of over 45% in size
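Two FRET readings bracket the reaction: one 5 min after compound meets Rango–importin beta, another 45 min after RanGTP-RCC1 (0.6 uM Ran, 0.2 uM RCC1, 2 mM GTP) is added. Only the second defines inhibition.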
An asterisk follows results filed as active; ? = inconclusive; · = no result given; [ ] = dose if it differs, or a comment. This is a sample that favours compounds with a hit; in the whole collection about 2.3% have one here. Unless noted, calls come from the whole dose curve; as a rule, active = well fitted curve in the direction sought with a large enough effect; inconclusive = small, poorly fitted or top-dose-only effect, or another doubt; inactive = no such curve, though single readings can be large; an effect the other way counts as inactive or inconclusive. Potency is the fitted concentration of half-maximal effect.

SMILES	Nrf2 block	Rango complex inh	Nrf2 activator	A549 viability	Rango release inh
CCOc1ccc(S(=O)(=O)Nc2cccc(Cl)c2)cc1	13µM*	14%	-1%	?	-9%
CN(C(=O)c1ccc(NC(=O)Cc2cccc(NC(=O)C3CCCN(C(=O)C4CCCC4)C3)c2)cc1)C1CCCC1 (centres undefined)	18µM*	-1%	5%	-11%	9%
O=C(c1ccc(F)cc1)N1CCC(c2nc(-c3ccc(S(=O)(=O)N4CCCC4)cc3)no2)CC1	-25%	·	-1%	0%	·
Cc1ccccc1C(=O)NNC(=S)NC(=O)c1ccc(Cl)cc1Cl	23µM*	4%	2%	?	22%
S=c1[nH]nc(-c2ccncc2)n1/N=C/C=C/c1ccco1	9%	-1%	?	0%	11%
Cc1ccc(NS(=O)(=O)c2cc3c(cc2-c2ccccc2)NC(=O)CO3)cc1C	2%	·	·	3%	·
O=C(Nc1ccc(F)cc1)N1CCN(c2nc3ccccc3s2)CC1	21µM*	0%	2%	-7%	3%
O=C(/C=C/c1ccccc1)Nc1ccc(CN2CCOCC2)cc1	-27%	-1%	7%	3%	-1%
COc1cc(/C=N/n2cnnc2-n2nc(C)cc2C)cc([N+](=O)[O-])c1O	-1%	4%	-1%	-9%	-10%
Nc1c(C(=O)N2CCCCCC2)oc2ccccc12	?	2%	6%	2%	43%
Cc1cccc2sc(NNC(=O)c3cc(-c4cccs4)nc4ccccc34)nc12	23µM*	-4%	-1%	?	-28%
CCCNC(=O)Nc1ccc2c(c1)N(C)C(=O)c1ccccc1S2	-24%	1%	0%	11%	-15%
O=C(COc1ccccc1/C=C1\SC(=S)NC1=O)Nc1ccc(F)cc1	23µM*	0%	?	?	-1%
Cc1ccc(NC(=O)COC(=O)c2cccc3c2C(=O)c2ccccc2C3=O)c(C)c1	?	-2%	0%	-1%	-16%
O=C(O)CCc1nc(-c2ccccc2)no1	-4%	0%	0%	-10%	-9%
COc1cccc(NC(=O)Nc2cc(Cl)ccc2C)c1	18µM*	2%	2%	-3%	31%
CN(C(=O)c1ccc(Oc2ccc([N+](=O)[O-])cc2)cc1)C1CCCCC1	26µM*	-1%	6%	-8%	7%
Cc1c(C(=O)Nc2ccc(Oc3ccccc3)cc2)sc2nc3n(c(=O)c12)CCC3	?	-1%	4%	-20%	-5%
O=S(=O)(/C(=C\c1ccc(C(F)(F)F)cc1)c1nc2ccccc2[nH]1)c1ccccc1	16µM*	0%	-3%	?	5%
Cc1nc(-c2ccccc2)[nH]c(=O)c1Oc1ccc(Cl)cc1Cl	21µM*	-1%	-1%	-9%	5%
c1nc(NCCCN2CCOCC2)c2cc(-c3ccc4c(c3)OCO4)ccc2n1	-27%	·	·	15%	·
NC(=O)c1c(NC(=O)c2ccc([N+](=O)[O-])o2)sc2c1CCCC2	-2%	0%	4µM*	2%	-2%
O=C(Nc1cccc(-c2nc3ccccc3[nH]2)c1)c1c(F)cccc1F	?	·	4%	-19%	·
COc1cccc(NC(=O)CS(=O)(=O)Cc2nc(-c3ccc(C)cc3)oc2C)c1	26µM*	3%	1%	-15%	11%
CCOc1ccccc1CN1CCC(Oc2ccc(C(=O)NCc3ccccn3)cc2)CC1	?	0%	0%	-9%	-7%
CN(Cc1c(F)cccc1Cl)C(=O)c1cccc(S(=O)(=O)N2CCN(Cc3ccccc3)CC2)c1	?	-3%	2%	0%	1%
COc1ccc(C2c3ccccc3Oc3ncn(CCN4CCOCC4)c(=N)c32)cc1OC (centres undefined)	?	·	·	0%	·
Cc1ccc(C)c(N2CCN(C(=O)C3CCCN(c4ncnc5c4nc4n5CCCCC4)C3)CC2)c1 (centres undefined)	15µM*	0%	-1%	-18%	0%
Cc1ccc(CNC(=O)c2cc3cc(C)ccc3n2C)cc1	?	·	0%	-2%	·
CCOc1ccc(CCNC(=O)c2cc3sc(CC)cc3n2C)cc1OCC	18µM*	·	1%	0%	·
